Assay results as given in PubChem BioAssay (Tox21).
Inconclusive results are not listed. The source made the active and inactive calls. The call rests on the fitted dose curve; in most records, active means well fitted inhibition curve with a large enough effect in the repeat runs; inconclusive means weak or mixed curves, or effect the other way; inactive means no such curve, though single readings can be large or run the other way.

Target: Nuclear receptor ROR-gamma (Homo sapiens) (UniProt P51449)
Experiment: qHTS assay to identify small molecule antagonists of the retinoid-related orphan receptor gamma (ROR-gamma) signaling pathway (AID 1159521; further: top concentration of the series differs between compounds; nearly all actives have a fitted effect of over 50% in size)
Conditions: Tet-on RORgamma CHO cells, RORE-luciferase, 16 h; series mostly up to 92.4 µM
Text: U.S. Tox21 Program National Center for Advancing Translational Sciences [NCATS] NIH Chemical Genomics Center [NCGC] U.S. Environmental Protection Agency [EPA] National Institutes of Environmental Health Sciences [NIEHS] National Toxicology Program [NTP] U.S. Food and Drug Administration [FDA] Tox21 Assay Overview: Nuclear steroid hormone receptors are involved in many biological processes including inflammatory responses, cell proliferation, and apoptosis. Environmental factors or compounds disrupting these nuclear receptor pathways and gene expression may promote susceptibility to immunotoxicants and autoimmune diseases. One important group of these expression factors are the retinoid-related orphan receptors. To assess compounds that may interfere with the retinoid-related orphan receptor gamma (ROR-gamma) transcription factor, a cell-based luciferase assay was used. The CHO cell-based assay utilizes a TET-inducible ROR expression factor and ROR response element-LUC reporter gene. Reporter gene activity was induced using Doxycycline Hyclate and measured after 16 hr incubation. Tet-on ROR gamma CHO cells were used to screen against the Tox21 10K compound library for ROR gamma antagonists by quantification of decreased reporter gene activity in terms of decreased luminescence.
Tox21 Assay Protocol Summary: Tet-on ROR gamma CHO cells were dispensed at 1,000 cells in 4 uL of culture medium per well into white wall/solid bottom 1536-well plates using a Multidrop Combi (Thermo Scientific, Waltham, MA) dispenser. Following incubation at 37 C and 5% CO2 for 4 hr, 23 nL of compounds dissolved in DMSO, positive controls or DMSO only were transferred by a Pintool station (Kalypsys, San Diego, CA) and after 2 hr incubation at 37 C, one ul of 1 uM (final concentration) of Doxycycline Hyclate was added to all the wells by using a Flying Reagent Dispenser (FRD) (Aurora Discovery, San Diego, CA). After 16 hr incubation at 37 C and 5% CO2, 5 uL of ONE-Glo reagent (Promega Corporation, Madison, WI) was added to each assay plate using FRD. After 30 min incubation at room temperature, luminescence was quantified on a ViewLux plate reader (Perkin Elmer, Waltham, MA).
On the % scale 0 is the no-effect control and ±100 the full control effect.

Compound	outcome	activity change, negative = inhibition
CN(CCOc1ccc(NS(C)(=O)=O)cc1)CCc1ccc(NS(C)(=O)=O)cc1	inactive	
O=C(O)CCSSCCC(=O)O	inactive	
COc1ccc(Br)c(C)c1	inactive	
Cc1cc2cc3c(C)cc(=O)oc3c(C)c2o1	inactive	
CN(C)CCOCCO	inactive	
CCOCCOC(=O)/C=C/c1ccc(OC)cc1	inactive	
COc1cc(N)ccc1C	inactive	
O=C(O)Cc1ccc(Cl)cc1Cl	inactive	
CC1(C)S[C@@H]2[C@H](N=CN3CCCCCC3)C(=O)N2[C@H]1C(=O)O	inactive	
CN1CCN(CC(=O)N2c3ccccc3C(=O)Nc3cccnc32)CC1		14.7% [at 8.39 µM] (inactive)
CC(=O)Nc1cccc(C)c1	inactive	
CCOc1cc([N+](=O)[O-])c(OCC)cc1N1CCOCC1	inactive	
Cc1ccccc1OCC(O)CO (stereo not given)	inactive	
C=C(C)C(=O)OCCNC(C)(C)C	inactive	
CC(=O)OC(C)OC(=O)C(C)c1ccc(-c2ccccc2)c(F)c1 (stereo not given)	inactive	
CC(=C(CCOC(=O)C(C)C)SSC(CCOC(=O)C(C)C)=C(C)N(C=O)Cc1cnc(C)nc1N)N(C=O)Cc1cnc(C)nc1N	inactive	
NS(=O)(=O)c1cc2c(cc1Cl)CN(C1CCCCC1)C2=O	inactive	
C=Cc1ccccn1	inactive	
Cc1cccc(C)c1OCC(C)N (stereo not given)	inactive	
BrCc1cccc(Oc2ccccc2)c1	inactive	

Compound	outcome	activity change, negative = inhibition
CCCOC(=O)C(C)O (stereo not given)	inactive	
CC(C)N(c1ccccc1)C(C)C	inactive	
C[Si](C)=O		3.36% [at 8.39 µM] (inactive)
C=C(C)C(=O)OCC(C)(C)COC(=O)C(=C)C	inactive	
O=C(OCc1ccccc1)C(=O)OCc1ccccc1	inactive	
CCCCN	inactive	
O=C(O)c1ccc(Cl)cc1Cl	inactive	
Cc1cccc(OCC(O)CNC(C)(C)C)c1C (stereo not given)	inactive	
O=C(OCC(O)CO)c1ccccc1Nc1ccnc2c(C(F)(F)F)cccc12 (stereo not given)	inactive	
Cc1ccccc1N=O	inactive	
COP(=O)(OC)OC(c1ccc(Cl)cc1)P(=O)(OC)OC (stereo not given)	inactive	
N[C@@H](CCC(=O)N[C@@H](CS)C(=O)NCC(=O)O)C(=O)O		-1.88% [at 19 µM] (inactive)
Cc1ccc(S(=O)(=O)O)c(C)c1	inactive	
CCCCCOC(=O)CCC	inactive	
CC(=O)NCc1c(I)c(NC(C)=O)c(I)c(C(=O)O)c1I	inactive	
CC(=O)N[C@@H](CCC(=O)O)C(=O)O	inactive	
CC(C)CC(=O)O	inactive	
CCN(C)C(=O)Oc1cccc([C@H](C)N(C)C)c1	inactive	
C=CCCCCCCCCCCCC	inactive	
O=C1O[C@@H]2[C@@H](O)[C@H](O)O[C@@H]2[C@H]1O	inactive	
